The source of these data is the supplement of paper PMC12819154, “High-throughput peptide-centric local stability assay extends protein–ligand identification to membrane proteins, tissues and bacteria” (Nature Structural & Molecular Biology, 2025).
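Also: lysate desalted by size exclusion to strip endogenous ATP, peptide intensities built from DIA-NN precursor signals, and peptides missing any value discarded before comparison.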

Compound in this experiment: Nc1ncnc2c1ncn2[C@@H]1O[C@H](COP(=O)(O)OP(=O)(O)OP(=O)(O)O)[C@@H](O)[C@H]1O [adenosine 5'-triphosphate]
The experiment in a line: log2 fold change of tryptic peptide abundance, ligand vs vehicle (limited proteolysis) (log2 ratio); higher = more trypsin-susceptible (destabilized). The conditions noted are these: ligand concentration: 5 mM; sample: E. coli desalted lysate; replicate design: treated before aliquoting. The method, then:
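HT-PELSA: desalted E. coli K-12 BW25113 lysate (with 12 mM MgCl2) incubated with 5 mM ATP (pH 7) or water for 30 min at 25 C, then a 4 min trypsin pulse at 22 C. Peptides were quantified by DIA-MS (4 replicates). Value is the peptide log2 fold change (treated/control); negative = stabilized. Scale: negative = ligand-stabilized region.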
Regarding “UniProt P76046 (peptide sequence: RLKNELNALVNR, peptide start residue: 3)”, the log2 fold change was determined as 0.559.

In the case of “UniProt P37028 (peptide sequence: IVALKPDLVIAWR, peptide start residue: 74)”, the log2 fold change was found to be 0.465.

“UniProt P00509 (peptide sequence: VWVSNPSWPNHK, peptide start residue: 123)”: the log2 fold change is -1.24.

For “UniProt P0AFI5 (peptide sequence: YTHFADASR, peptide start residue: 264)”, the log2 fold change was -0.35.

For the target “UniProt P21645 (peptide sequence: KTAALVMNIDDMSKR, peptide start residue: 315)”, the log2 fold change is -0.565.

Consider “UniProt Q47146 (peptide sequence: GITLPSNSTGGVK, peptide start residue: 375)”, for which the log2 fold change is -0.706.

Regarding “UniProt P0A6H5 (peptide sequence: VQAIEKNR, peptide start residue: 113)”, the log2 fold change amounted to 1.65.

Turning to “UniProt P76053 (peptide sequence: NVLIIHGK, peptide start residue: 116)”, the log2 fold change turned out to be 0.613.

On to “UniProt P75960 (peptide sequence: LHGAHTVELNLEPSQVGNEFAEK, peptide start residue: 231)”, for which the log2 fold change was found to be 0.525.

Consider “UniProt P31680 (peptide sequence: LMSEHHPDKLVAK, peptide start residue: 228)”, for which the log2 fold change is -0.381.

Take “UniProt P43672 (peptide sequence: LMLGQLQADSGR, peptide start residue: 364)”: the log2 fold change was -0.906.

For “UniProt P0DPP7 (peptide sequence: NKYLNSTR, peptide start residue: 41)”, the log2 fold change stood at 0.633.

With “UniProt P14175 (peptide sequence: YIEQGLSK, peptide start residue: 24)”, the log2 fold change was found to be 1.4.

Take “UniProt P64624 (peptide sequence: QIVLNLYEK, peptide start residue: 192)”: the log2 fold change is 0.361.

“UniProt P75728 (peptide sequence: LVIGADGANSQVR, peptide start residue: 160)”: the log2 fold change turned out to be 0.798.

Consider “UniProt P0AG16 (peptide sequence: TFIMPGQQLR, peptide start residue: 334)”, for which the log2 fold change was -0.26.

With “UniProt P00490 (peptide sequence: QCNPALAALLDK, peptide start residue: 460)”, the log2 fold change came out at 1.07.

On to “UniProt P24193 (peptide sequence: AVVTSMAETAR, peptide start residue: 111)”, for which the log2 fold change is -1.88.

Take “UniProt P10121 (peptide sequence: KRGFFSWLGFGQK, peptide start residue: 6)”: the log2 fold change was determined as 0.814.

Consider “UniProt P28634 (peptide sequence: WRVTDAGFEVFALEPR, peptide start residue: 220)”, for which the log2 fold change amounted to 0.789.

With “UniProt P36999 (peptide sequence: RYPQVTFCVASSHR, peptide start residue: 128)”, the log2 fold change is -0.656.

Turning to “UniProt P55135 (peptide sequence: RLSDSPER, peptide start residue: 69)”, the log2 fold change is -0.744.

On to “UniProt P25666 (peptide sequence: MHLFTIKK, peptide start residue: 171)”, for which the log2 fold change was -0.804.

With “UniProt P77485 (peptide sequence: GTVAVTSDAR, peptide start residue: 461)”, the log2 fold change was -0.644.

For the target “UniProt Q46906 (peptide sequence: AEGFFCIHR, peptide start residue: 99)”, the log2 fold change was -0.839.

Take “UniProt P33593 (peptide sequence: VLALVGGSGSGK, peptide start residue: 31)”: the log2 fold change is -0.833.

Consider “UniProt P23840 (peptide sequence: HFIPVLTR, peptide start residue: 38)”, for which the log2 fold change was 0.387.

Consider “UniProt P00960 (peptide sequence: AVAEAYYASREALGFPMCNKDK, peptide start residue: 282)”, for which the log2 fold change was 0.93.

For “UniProt P21507 (peptide sequence: DVLGSAPTGTGK, peptide start residue: 43)”, the log2 fold change was -3.34.

In the case of “UniProt P06720 (peptide sequence: CVEQLANWHKELEEYKK, peptide start residue: 299)”, the log2 fold change was -1.1.

In the case of “UniProt P11664 (peptide sequence: GAPETFDVAK, peptide start residue: 101)”, the log2 fold change is -1.46.

As for “UniProt P76206 (peptide sequence: FEFGPGVR, peptide start residue: 152)”, the log2 fold change worked out at 1.15.

Turning to “UniProt P37327 (peptide sequence: AMAIHEHIR, peptide start residue: 37)”, the log2 fold change is -0.62.

Turning to “UniProt P38097 (peptide sequence: VTVYEPQQAAAHSER, peptide start residue: 840)”, the log2 fold change is -1.32.

“UniProt P11557 (peptide sequence: AVSTLPADVQAK, peptide start residue: 402)”: the log2 fold change was determined as 0.435.

In the case of “UniProt P17117 (peptide sequence: ESRPFILDYLHK, peptide start residue: 223)”, the log2 fold change is 1.13.

Turning to “UniProt P09832 (peptide sequence: HVTCAYR, peptide start residue: 313)”, the log2 fold change came to 0.367.

As for “UniProt P33650 (peptide sequence: AYAGEASQHLDAALAR, peptide start residue: 217)”, the log2 fold change was 0.832.

Take “UniProt P76440 (peptide sequence: EELDEFPASEKEFTSAR, peptide start residue: 286)”: the log2 fold change came out at 0.874.

With “UniProt P42603 (peptide sequence: TPSAVDER, peptide start residue: 175)”, the log2 fold change is -0.551.
